# Reference: publication PMC11062922 (Nature Chemical Biology, 2023)
# Like-named read-outs stand apart in the source and are kept apart here.
# Assays:
# CAMKK2 = tested on: CAMKK2; design: species or system human, MV4-11 + K-562 + COLO205 + SK-N-BE2 + OVCAR-8; settings: read-out: apparent Kd; compound concentrations: 100 nM and 1000 nM (sheet 'Samples'), CATDS: 3.10077731514018E-2; n = 1
# CLK1 = tested on: CLK1; design: species or system human, MV4-11 + K-562 + COLO205 + SK-N-BE2 + OVCAR-8; settings: read-out: apparent Kd, n = 1
# CLK4 = tested on: CLK4; design: species or system human, MV4-11 + K-562 + COLO205 + SK-N-BE2 + OVCAR-8; settings: read-out: apparent Kd; compound concentrations: 100 nM and 1000 nM (sheet 'Samples'), CATDS: 6.3001679315381406E-2; n = 1
# CSNK1D = tested on: CSNK1D; design: species or system human, MV4-11 + K-562 + COLO205 + SK-N-BE2 + OVCAR-8; settings: read-out: apparent Kd; compound concentrations: 100 nM and 1000 nM (sheet 'Samples'), CATDS: 3.1213203175664998E-2; n = 1
# EIF2AK1 = tested on: EIF2AK1; design: species or system human, MV4-11 + K-562 + COLO205 + SK-N-BE2 + OVCAR-8; settings: read-out: apparent Kd; compound concentrations: 100 nM and 1000 nM (sheet 'Samples'), CATDS: 3.5611911741364403E-2; n = 1
# FER = tested on: FER; design: species or system human, MV4-11 + K-562 + COLO205 + SK-N-BE2 + OVCAR-8; settings: read-out: apparent Kd; compound concentrations: 100 nM and 1000 nM (sheet 'Samples'), CATDS: 4.34234720684002E-2; n = 1
# GAK = tested on: GAK; design: species or system human, MV4-11 + K-562 + COLO205 + SK-N-BE2 + OVCAR-8; settings: read-out: apparent Kd, n = 1
# IGF1R = tested on: IGF1R; design: species or system human, MV4-11 + K-562 + COLO205 + SK-N-BE2 + OVCAR-8; settings: read-out: apparent Kd; compound concentrations: 100 nM and 1000 nM (sheet 'Samples'), CATDS: 3.6183356665864301E-2; n = 1
# INSR = tested on: INSR; design: species or system human, MV4-11 + K-562 + COLO205 + SK-N-BE2 + OVCAR-8; settings: read-out: apparent Kd; compound concentrations: 100 nM and 1000 nM (sheet 'Samples'), CATDS: 4.1283599015515197E-2; n = 1
# MAPK10 = tested on: MAPK10; design: species or system human, MV4-11 + K-562 + COLO205 + SK-N-BE2 + OVCAR-8; settings: read-out: apparent Kd, n = 1
# MAPK8 = tested on: MAPK8; design: species or system human, MV4-11 + K-562 + COLO205 + SK-N-BE2 + OVCAR-8; settings: read-out: apparent Kd; compound concentrations: 100 nM and 1000 nM (sheet 'Samples'), CATDS: 0.11476451358793401; n = 1
# MAPK9 = tested on: MAPK9; design: species or system human, MV4-11 + K-562 + COLO205 + SK-N-BE2 + OVCAR-8; settings: read-out: apparent Kd; compound concentrations: 100 nM and 1000 nM (sheet 'Samples'), CATDS: 6.9052364835720206E-2; n = 1
# NUAK1 = tested on: NUAK1; design: species or system human, MV4-11 + K-562 + COLO205 + SK-N-BE2 + OVCAR-8; settings: read-out: apparent Kd; compound concentrations: 100 nM and 1000 nM (sheet 'Samples'), CATDS: 3.4302390396245802E-2; n = 1
# PRKD2 = tested on: PRKD2; design: species or system human, MV4-11 + K-562 + COLO205 + SK-N-BE2 + OVCAR-8; settings: read-out: apparent Kd; compound concentrations: 100 nM and 1000 nM (sheet 'Samples'), CATDS: 3.5974174305942498E-2; n = 1
# PRKD3 = tested on: PRKD3; design: species or system human, MV4-11 + K-562 + COLO205 + SK-N-BE2 + OVCAR-8; settings: read-out: apparent Kd; compound concentrations: 100 nM and 1000 nM (sheet 'Samples'), CATDS: 3.1846341330559601E-2; n = 1
# PTK2B = tested on: PTK2B; design: species or system human, MV4-11 + K-562 + COLO205 + SK-N-BE2 + OVCAR-8; settings: read-out: apparent Kd; compound concentrations: 100 nM and 1000 nM (sheet 'Samples'), CATDS: 8.6310597132222E-2; n = 1
# PTK2 = tested on: PTK2; design: species or system human, MV4-11 + K-562 + COLO205 + SK-N-BE2 + OVCAR-8; settings: read-out: apparent Kd; compound concentrations: 100 nM and 1000 nM (sheet 'Samples'), CATDS: 5.1603916843062203E-2; n = 1
# Q6ZSR9 = Q6ZSR9 (human, UniProt Q6ZSR9); design: species or system MV4-11 + K-562 + COLO205 + SK-N-BE2 + OVCAR-8; settings: read-out: apparent Kd; compound concentrations: 100 nM and 1000 nM (sheet 'Samples'), CATDS: 3.1507778196600798E-2; n = 1
# Sequence of Q6ZSR9 (Q6ZSR9 whole entry, looked up): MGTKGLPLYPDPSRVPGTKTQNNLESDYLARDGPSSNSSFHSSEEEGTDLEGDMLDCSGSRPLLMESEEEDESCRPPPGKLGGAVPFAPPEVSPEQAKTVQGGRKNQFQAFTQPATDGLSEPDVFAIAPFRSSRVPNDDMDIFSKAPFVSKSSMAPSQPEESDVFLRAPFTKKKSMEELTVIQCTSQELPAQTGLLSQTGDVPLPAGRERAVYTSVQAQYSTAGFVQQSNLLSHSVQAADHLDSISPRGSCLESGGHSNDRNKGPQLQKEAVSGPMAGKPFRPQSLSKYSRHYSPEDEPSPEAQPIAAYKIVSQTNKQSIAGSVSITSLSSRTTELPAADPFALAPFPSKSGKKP
# RPS6KA1 = tested on: RPS6KA1; design: species or system human, MV4-11 + K-562 + COLO205 + SK-N-BE2 + OVCAR-8; settings: read-out: apparent Kd; compound concentrations: 100 nM and 1000 nM (sheet 'Samples'), CATDS: 3.19128363140119E-2; n = 1
# TNK1 = tested on: TNK1; design: species or system human, MV4-11 + K-562 + COLO205 + SK-N-BE2 + OVCAR-8; settings: read-out: apparent Kd; compound concentrations: 100 nM and 1000 nM (sheet 'Samples'), CATDS: 0.144330390511521; n = 1
# TTK = tested on: TTK; design: species or system human, MV4-11 + K-562 + COLO205 + SK-N-BE2 + OVCAR-8; settings: read-out: apparent Kd; compound concentrations: 100 nM and 1000 nM (sheet 'Samples'), CATDS: 8.7899385258393206E-2; n = 1
# CDC42BPG = tested on: CDC42BPG; design: species or system human, MV4-11 + K-562 + COLO205 + SK-N-BE2 + OVCAR-8; settings: read-out: apparent Kd; compound concentrations: 100 nM and 1000 nM (sheet 'Samples'), CATDS: 1; n = 1
# CAMK2B = tested on: CAMK2B; design: species or system human, MV4-11 + K-562 + COLO205 + SK-N-BE2 + OVCAR-8; settings: read-out: apparent Kd; compound concentrations:100 nM and 1000 nM (sheet 'Samples'); n = 1
# CDC7 = tested on: CDC7; design: species or system human, MV4-11 + K-562 + COLO205 + SK-N-BE2 + OVCAR-8; settings: read-out: apparent Kd; compound concentrations:100 nM and 1000 nM (sheet 'Samples'); n = 1
# FN3K = tested on: FN3K; design: species or system human, MV4-11 + K-562 + COLO205 + SK-N-BE2 + OVCAR-8; settings: read-out: apparent Kd; compound concentrations:100 nM and 1000 nM (sheet 'Samples'); n = 1
# ICK = tested on: ICK; design: species or system human, MV4-11 + K-562 + COLO205 + SK-N-BE2 + OVCAR-8; settings: read-out: apparent Kd; compound concentrations:100 nM and 1000 nM (sheet 'Samples'); n = 1
# RIPK2 = tested on: RIPK2; design: species or system human, MV4-11 + K-562 + COLO205 + SK-N-BE2 + OVCAR-8; settings: read-out: apparent Kd; compound concentrations:100 nM and 1000 nM (sheet 'Samples'); n = 1
# CAMK4 = tested on: CAMK4; design: species or system human, MV4-11 + K-562 + COLO205 + SK-N-BE2 + OVCAR-8; settings: read-out: apparent Kd; compound concentrations:100 nM and 1000 nM (sheet 'Samples'); n = 1
# CDK4 = tested on: CDK4; design: species or system human, MV4-11 + K-562 + COLO205 + SK-N-BE2 + OVCAR-8; settings: read-out: apparent Kd; compound concentrations:100 nM and 1000 nM (sheet 'Samples'); n = 1
# CDKL5 = tested on: CDKL5; design: species or system human, MV4-11 + K-562 + COLO205 + SK-N-BE2 + OVCAR-8; settings: read-out: apparent Kd; compound concentrations:100 nM and 1000 nM (sheet 'Samples'); n = 1
# GSK3A = tested on: GSK3A; design: species or system human, MV4-11 + K-562 + COLO205 + SK-N-BE2 + OVCAR-8; settings: read-out: apparent Kd; compound concentrations:100 nM and 1000 nM (sheet 'Samples'); n = 1
# GSK3B = tested on: GSK3B; design: species or system human, MV4-11 + K-562 + COLO205 + SK-N-BE2 + OVCAR-8; settings: read-out: apparent Kd; compound concentrations:100 nM and 1000 nM (sheet 'Samples'); n = 1
# MERTK = tested on: MERTK; design: species or system human, MV4-11 + K-562 + COLO205 + SK-N-BE2 + OVCAR-8; settings: read-out: apparent Kd; compound concentrations:100 nM and 1000 nM (sheet 'Samples'); n = 1
# PRKCA = tested on: PRKCA; design: species or system human, MV4-11 + K-562 + COLO205 + SK-N-BE2 + OVCAR-8; settings: read-out: apparent Kd; compound concentrations:100 nM and 1000 nM (sheet 'Samples'); n = 1
# PRKCB = tested on: PRKCB; design: species or system human, MV4-11 + K-562 + COLO205 + SK-N-BE2 + OVCAR-8; settings: read-out: apparent Kd; compound concentrations: 100 nM and 1000 nM (sheet 'Samples'), CATDS: 6.3755563095046694E-2; n = 1
# PRKCD = tested on: PRKCD; design: species or system human, MV4-11 + K-562 + COLO205 + SK-N-BE2 + OVCAR-8; settings: read-out: apparent Kd; compound concentrations:100 nM and 1000 nM (sheet 'Samples'); n = 1
# PRKCQ = tested on: PRKCQ; design: species or system human, MV4-11 + K-562 + COLO205 + SK-N-BE2 + OVCAR-8; settings: read-out: apparent Kd; compound concentrations:100 nM and 1000 nM (sheet 'Samples'); n = 1
# RPS6KA6 = tested on: RPS6KA6; design: species or system human, MV4-11 + K-562 + COLO205 + SK-N-BE2 + OVCAR-8; settings: read-out: apparent Kd; compound concentrations:100 nM and 1000 nM (sheet 'Samples'); n = 1
# RPS6KB1 = tested on: RPS6KB1; design: species or system human, MV4-11 + K-562 + COLO205 + SK-N-BE2 + OVCAR-8; settings: read-out: apparent Kd; compound concentrations:100 nM and 1000 nM (sheet 'Samples'); n = 1
# [1] = compound concentrations:100 nM and 1000 nM (sheet 'Samples')
compound,measurement,setting,value
COc1cc(N2CCN(C(C)C)CC2)ccc1Nc1nc(Nc2ccc(F)cc2C(N)=O)c2cc[nH]c2n1 [GSK1220512A],potency estimated from few doses,CAMKK2,2210 nM
same,potency estimated from few doses,"CLK1; compound concentrations: 100 nM and 1000 nM (sheet 'Samples'), CATDS: 5.1220055062038403E-2",361 nM
same,potency estimated from few doses,CLK4,213 nM
same,potency estimated from few doses,CSNK1D,2140 nM
same,potency estimated from few doses,EIF2AK1,1180 nM
same,potency estimated from few doses,FER,587 nM
same,potency estimated from few doses,"GAK; compound concentrations: 100 nM and 1000 nM (sheet 'Samples'), CATDS: 0.16140378921040499",38 nM
same,potency estimated from few doses,IGF1R,1110 nM
same,potency estimated from few doses,INSR,691 nM
same,potency estimated from few doses,"MAPK10; compound concentrations: 100 nM and 1000 nM (sheet 'Samples'), CATDS: 0.121038756107581",59.2 nM
same,potency estimated from few doses,MAPK8,64.7 nM
same,potency estimated from few doses,MAPK9,172 nM
same,potency estimated from few doses,NUAK1,1380 nM
same,potency estimated from few doses,PRKD2,1130 nM
same,potency estimated from few doses,PRKD3,1930 nM
same,potency estimated from few doses,PTK2B,108 nM
same,potency estimated from few doses,PTK2,354 nM
same,potency estimated from few doses,Q6ZSR9,2040 nM
same,potency estimated from few doses,RPS6KA1,1910 nM
same,potency estimated from few doses,TNK1,44.9 nM
same,potency estimated from few doses,TTK,104 nM
Cc1ccc(NC(=O)c2ccc(Cl)c(Cl)c2)cc1-c1ccc(C(=O)Nc2ccncc2)cc1 [GSK1398460A],potency estimated from few doses,CDC42BPG,1100 nM
COc1cc2ncnc(Nc3cccc(Br)c3)c2cc1OC.Cl [GI230329A],potency estimated from few doses,CAMK2B,405 nM
same,potency estimated from few doses,CDC7,2060 nM
same,potency estimated from few doses,FN3K,2150 nM
same,potency estimated from few doses,GAK; [1],319 nM
same,potency estimated from few doses,ICK,1370 nM
same,potency estimated from few doses,MAPK10; [1],956 nM
same,potency estimated from few doses,RIPK2,1140 nM
Cl.Cn1cc(C2=C(c3cn(CCCN)c4ccccc34)C(=O)NC2=O)c2ccccc21 [RO0317549-002],potency estimated from few doses,CAMK4,1430 nM
same,potency estimated from few doses,CDK4,1650 nM
same,potency estimated from few doses,CDKL5,2060 nM
same,potency estimated from few doses,CLK1; [1],1850 nM
same,potency estimated from few doses,GSK3A,136 nM
same,potency estimated from few doses,GSK3B,115 nM
same,potency estimated from few doses,ICK,109 nM
same,potency estimated from few doses,MERTK,1370 nM
same,potency estimated from few doses,PRKCA,117 nM
same,potency estimated from few doses,PRKCB,606 nM
same,potency estimated from few doses,PRKCD,93.3 nM
same,potency estimated from few doses,PRKCQ,566 nM
same,potency estimated from few doses,RPS6KA6,44.1 nM
same,potency estimated from few doses,RPS6KB1,1180 nM
